# Assay outcomes: PubChem BioAssay, Broad Institute
# Shown are actives, neighbours in structure and some others; about 7.7% of the full set was active somewhere.
# Hedgehog inh = blocks Sonic Hedgehog signaling | Shh-LIGHT2 Gli-luciferase reporter, 30 h | inhibition, % (no concentration beside the values) | 22,000 tested, 2.1% active;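 active = mean inhibition across valid replicates above about 65%, limit read from the data; inconclusive = mean under the limit, yet half or more replicates past it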;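 note: pathway switched on by Shh-conditioned medium diluted 1 in 25 in low serum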
# NOMO-1 viab = STK33 inhibitor candidate reducing NOMO-1 cell viability | NOMO-1 AML viability, CellTiter-Glo luminescence, 72 h | inhibition, % (no concentration beside the values) | 37,000 tested, 7.5% active; in the data active = inhibition above about 80%; inconclusive = no clear call, values can overlap the other calls
# PD-1 reverse act = reversal of PD-1 mediated T-cell inhibition. activation, % (no concentration beside the values). primary human CD4 T cells, PD-L1 beads, CellTiter-Glo 96 h. 29,000 tested, under 10 active; call rule not given here;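 note: 0% = median vehicle wells and 100% = positive control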
# * hit, by the source's call; ? = inconclusive; / = not tested or not shown.
SMILES,Hedgehog inh,NOMO-1 viab,PD-1 reverse act
C[C@H](CO)N1C[C@H](C)[C@@H](CN(C)S(=O)(=O)c2ccc(Cl)cc2)Oc2c(NC(=O)c3ccncc3)cccc2C1=O,-1,16,0
Cc1cc(Br)c(NC(=O)CSc2nnc(-c3ccccc3)o2)cc1C,/,19,-1
COc1ccccc1NC(=O)C1=C(C)Nc2ncnn2C1c1ccccc1OCc1ccccc1 (configuration not stated),/,20,-1
Cc1ccc2ccc(C(Nc3ccccn3)c3ccc(Cl)cc3)c(O)c2n1 (configuration not stated),/,132*,-11
COc1cccc(NC(=O)COc2ccccc2C(=O)Nc2c(C)cccc2C)c1,/,32,/
O=C(CSc1nnc(-c2ccccc2)n1-c1ccccc1)Nc1ccccc1C(F)(F)F,/,25,1
CS(=O)(=O)N(CC(=O)Nc1c(F)cccc1F)C1CCCCC1,/,19,1
COc1ccc(NC(=O)Nc2ccc3c(c2)CC(=O)N([C@@H](C)CO)C[C@H](C)[C@H](CN(C)C(=O)Nc2ccc(C(F)(F)F)cc2)O3)cc1,40,20,/
CCNC(=S)N1N=C2c3ccccc3CCC2C1c1ccc(F)cc1 (configuration not stated),/,113*,-1
COc1ccc(NC(=O)c2ccc(N(C)S(=O)(=O)c3ccc(OC)c(OC)c3)cc2)cc1OC,/,3,0
C[C@@H]1CN([C@@H](C)CO)C(=O)Cc2cc(NC(=O)Nc3ccc4c(c3)OCO4)ccc2O[C@@H]1CN(C)Cc1ccc(C(=O)Nc2ccccc2N)cc1,/,101*,-2
O=C(NCc1ccccn1)c1cc(-c2cccnc2)nc2ccc(Br)cc12,/,13,/
Cn1c(=O)c2c(ncn2CC(O)COc2ccccc2)n(C)c1=O (configuration not stated),/,-3,0
COc1ccc(NC(=O)Nc2ccc3c(c2)C(=O)N([C@@H](C)CO)C[C@H](C)[C@@H](CN(C)Cc2ccc(Oc4ccccc4)cc2)O3)cc1,3,33,-1
C[C@@H]1CCCCO[C@@H](CN(C)Cc2ccc(C(=O)Nc3ccccc3N)cc2)[C@@H](C)CN([C@H](C)CO)C(=O)c2cc(NS(=O)(=O)c3cccs3)ccc2O1,/,139*,0
C[C@H]1CN([C@@H](C)CO)C(=O)c2cccc(NC(=O)c3ccc(-c4nccs4)cc3)c2O[C@H]1CN(C)S(=O)(=O)c1ccc(Cl)cc1,93*,9,1
O=C(O)CCC(=O)N1N=C(c2cccs2)CC1c1ccco1 (configuration not stated),/,0,0
COC(=O)c1c(C)cc2c(c(C)c1=O)OC1(C2)C(C)CCC2C(C)(C)OC(=O)C=CC21C (configuration not stated),-51,107*,-10
CC(C(=O)Nc1cccc2cccnc12)N1C(=O)c2ccccc2C1=O (configuration not stated),/,-4,0
C[C@H]1CN([C@@H](C)CO)C(=O)c2cc(NC(=O)Cc3ccccc3)ccc2O[C@@H]1CN(C)Cc1ccc(Oc2ccccc2)cc1,/,93*,/
O=S(=O)(NCCOc1ccccc1)c1cccc2cccc(Cl)c12,/,16,0
O=C(CSCc1c(Cl)cccc1Cl)Nc1cccnc1,/,18,-2
COc1ccc2c(c1)OCC(Cc1ccc(OC)c(OC(C)=O)c1)C2=O (configuration not stated),3,108*,/
COC(=O)c1cc(NC(=O)COc2ccccc2OC)cc(C(=O)OC)c1,/,36,1
C[C@@H]1CN([C@@H](C)CO)C(=O)Cc2cc(NC(=O)Nc3ccc(C(F)(F)F)cc3)ccc2O[C@@H]1CN(C)C(=O)Nc1ccc(C(F)(F)F)cc1,20,114*,-3
SMILES,Hedgehog inh,NOMO-1 viab,PD-1 reverse act
CCOC(=O)COc1ccc(-c2nc3c([nH]2)c(=O)n(C)c(=O)n3C)cc1OC,/,149*,2
C=CCc1c(C)nc(OCC(=O)OCC)c(C#N)c1C,17,12,2
Oc1ccc(CCCCC(CCc2ccc(O)cc2)O[C@@H]2OC[C@@H](O)[C@H](O)[C@H]2O)cc1 (some centres not stated),14,/,/
CCc1cc(C)cc(OCCn2cc(C=C3C(=O)NC(=O)NC3=O)c3ccccc32)c1,-1,122*,-23
C[C@H](CO)N1C[C@H](C)[C@@H](CN(C)Cc2ccc3c(c2)OCO3)Oc2ccc(NC(=O)C3CCCCC3)cc2C1=O,/,22,-1
CCc1nc(SCS(=O)(=O)c2ccc(C)cc2)c(C#N)c2c1CCCC2,-4,-5,-1
CCc1ccc(N=Cc2c(O)n(-c3ccccc3)c(=O)c3ccccc23)cc1,-6,120*,0
C[C@@H]1CN([C@H](C)CO)C(=O)c2cc(NC(=O)Nc3ccccc3)ccc2O[C@@H]1CN(C)Cc1ccc(C(=O)Nc2ccccc2N)cc1,/,109*,-3
Cc1ccc(S(=O)(=O)Nc2cccc3c2O[C@@H](CN(C)C(=O)NC2CCCCC2)[C@@H](C)CN([C@H](C)CO)C3=O)cc1,?,100*,1
C[C@H](CO)N1C[C@H](C)[C@H](CN(C)C(=O)Nc2ccc(F)cc2)Oc2ccc(NC(=O)Nc3ccc(F)cc3)cc2C1=O,107*,18,-4
COC(=O)/C=C1/C(=O)N/C(=N\c2nc(C)cc(C)n2)N1c1cccc(C)c1,24,41,0
COc1ccc(CN(C)C[C@H]2Oc3ccc(NC(=O)Nc4ccc(C(F)(F)F)cc4)cc3CC(=O)N([C@@H](C)CO)C[C@H]2C)cc1,/,124*,/
Cc1cccc(N(CC(=O)NC2CCCCCC2)S(C)(=O)=O)c1C,/,-2,0
CCOC(=O)C1CCN(C(c2cccc(Cl)c2)c2c(NC(C)=O)sc3c2CCCC3)CC1 (configuration not stated),20,109*,0
COc1cc(NC(=O)CN(C)S(=O)(=O)c2cc(Cl)ccc2Cl)cc(OC)c1,/,-1,/
CS(=O)(=O)c1sc(C(=O)O)c2c1C=CCC2,/,-41,0
Nc1nnc(SCC(=O)Nc2ccc(Br)cc2Cl)n1-c1ccccc1,/,14,1
Cc1ccc(C(Nc2ccccn2)c2ccc3cccnc3c2O)cc1 (configuration not stated),/,112*,/
COc1ccc(CN(C)C[C@@H]2Oc3ccc(NS(=O)(=O)c4ccc(OC)cc4)cc3CC(=O)N([C@H](C)CO)C[C@H]2C)cc1,3,11,-2
COC(=O)c1cccc2oc3cc(CO)cc(O)c3c(=O)c12,-23,71,-1
